Only some compounds are listed: those with a hit (about 3.4% of all), similar ones and a draw of the others.
Imprint erasure: qHTS Assay for Compounds that Induce Erasure of Genomic Imprints. AID 1948, 2009. hit rate 0.02% among 110,000. mouse ES Peg3-LacZ reporter, beta-gal luminescence, 40 h. Potency, µM (highest dose often 60.7 µM), for the others: top-dose activity change, positive = activation, usual class: activators
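Imprint erasure is scored as LacZ activity from the silenced maternal Peg3 allele in feeder-free female ES cells cultured 40 h with LIF. Luminescence is normalized to in-plate negative controls and fitted to the Hill equation.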
Luciferase inh: qHTS Assay for Inhibitors of Firefly Luciferase; Luciferin 4-monooxygenase (Photinus pyralis), P08659; purified firefly luciferase, luminescence, 8 min; Potency, µM (doses to about 57.1 µM), inactives show at the highest dose activity change, negative = inhibition, usual class: inhibitors; hit rate 2.2% among 72,000; AID 411, 2009; further: on the % scale 0 is the no-effect control and ±100 the full control effect; nearly all actives have a fitted effect of over 40% in size
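Compounds were tested as concentration series (qHTS) against purified P. pyralis luciferase with luciferin and 10 uM ATP in 50 mM imidazole pH 7.2, 50 mM KCl, 7 mM MgCl2, 0.01% Tween 20, 0.05% BSA. Luminescence was read after 8 min at ambient temperature.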
p53ts 39C tox: qHTS Screen for Compounds that Selectively Target Cancer Cells with p53 Mutations: Cytotoxicity of p53ts Cells at the Nonpermissive Temperature; hit rate 1.5% among 130,000; Potency, µM (doses to about 46.1 µM), without a hit: top-dose activity change, negative = cell killing, usual class: cytotoxic; AID 902, 2007; H1299-p53A138V viability at 39C, ATP luminescence, 24 h; further: on the % scale 0 is the no-effect control and ±100 the full control effect; nearly all actives have a fitted effect of over 55% in size
p53ts 32C tox: qHTS Screen for Compounds that Selectively Target Cancer Cells with p53 Mutations: Cytotoxicity of p53ts Cells at the Permissive Temperature | H1299-p53A138V at 32C, ATP luminescence viability, 24 h | Potency, µM (highest dose often 46.1 µM), without a hit: top-dose activity change, negative = cytotoxicity, usual class: cytotoxic | hit rate 0.93% among 130,000;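 further: 0% = DMSO and -100% = full killing by reference compound; nearly all actives have a fitted effect of over 55% in size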
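Cells: H1299 p53ts (A138V), 600/well, pre-incubated 16–30 h at 37C. Cpd up to 46 uM, 24 h, 32C. Readout: ATPlite luminescence, 20 min RT. Normalization: DMSO vs tamoxifen 100 uM. AC50 by Hill equation.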
Tau filament bind: qHTS Assay for Tau Filament Binding. Potency, µM (highest dose often 57.1 µM), for inactives: at the highest dose activity change, negative = inhibition. hit rate 2% among 71,000. AID 596, 2007. Microtubule-associated protein tau (Homo sapiens), P10636. recombinant tau filaments, thioflavin S fluorescence, 15 h; filaments grown with octadecylsulfate alongside compound;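 further: on the % scale 0 is the no-effect control and ±100 the full control effect; actives lower thioflavin S fluorescence by blocking filaments or displacing dye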
Target sequence (P10636 whole entry, looked up): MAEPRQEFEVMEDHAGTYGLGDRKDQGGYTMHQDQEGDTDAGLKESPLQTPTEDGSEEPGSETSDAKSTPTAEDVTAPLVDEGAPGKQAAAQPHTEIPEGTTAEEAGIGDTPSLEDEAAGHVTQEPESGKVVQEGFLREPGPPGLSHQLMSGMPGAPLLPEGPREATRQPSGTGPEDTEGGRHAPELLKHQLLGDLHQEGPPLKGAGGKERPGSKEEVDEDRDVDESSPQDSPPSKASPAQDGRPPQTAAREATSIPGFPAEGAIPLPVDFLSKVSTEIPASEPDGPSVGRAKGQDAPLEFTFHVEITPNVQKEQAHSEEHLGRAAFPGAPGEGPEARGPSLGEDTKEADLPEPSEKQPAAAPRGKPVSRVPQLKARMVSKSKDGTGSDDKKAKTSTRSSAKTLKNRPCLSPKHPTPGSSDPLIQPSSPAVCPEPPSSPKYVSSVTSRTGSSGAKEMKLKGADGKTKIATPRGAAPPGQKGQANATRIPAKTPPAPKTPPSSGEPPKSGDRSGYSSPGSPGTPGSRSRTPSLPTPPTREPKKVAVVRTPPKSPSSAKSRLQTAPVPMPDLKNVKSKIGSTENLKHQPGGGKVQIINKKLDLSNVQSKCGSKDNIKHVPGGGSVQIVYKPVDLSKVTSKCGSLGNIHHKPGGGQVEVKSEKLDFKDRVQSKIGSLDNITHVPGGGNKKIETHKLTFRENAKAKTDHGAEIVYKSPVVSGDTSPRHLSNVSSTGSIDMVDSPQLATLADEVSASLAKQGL
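Assay mix: 1 uM His-tagged tau, 30 uM sodium octadecylsulfate, thioflavine S dye in HEPES/NaCl/DTT buffer. Compound is added prior to the inducer. Fluorescence after 15 h at 37 C.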
Starred values were filed as active, the others as inactive; [ ] = another dose, or the depositor's remark. The call rests on the fitted dose curve; in most records, active means well fitted curve in the direction sought with a large enough effect; inconclusive means small, poorly fitted or top-dose-only effect, or another doubt; inactive means no such curve, though single readings can be large; an effect the other way counts as inactive or inconclusive. Potency means the concentration at half of the fitted maximal effect.

Screening Cc1ccc(C(=O)Nc2ccc3nc(SCC(=O)N4CCc5ccccc54)sc3c2)cc1 returned Imprint erasure -10%[10.9 µM], p53ts 39C tox -1% and p53ts 32C tox -21%.
Cc1cc(NCCCn2ccnc2)n2ncc(-c3ccccc3)c2n1 was read as Imprint erasure -50%, Luciferase inh 1.6µM*, p53ts 39C tox 4µM*, p53ts 32C tox 3.2µM* and Tau filament bind -18%.
O=C1CCc2cc(S(=O)(=O)NC(C(=O)Nc3cccc(F)c3)c3ccccc3)ccc2N1 (configuration not stated) was read as Imprint erasure inconclusive, p53ts 39C tox -5% and p53ts 32C tox 6%.
`CCc1nn(CC(=O)NCCCOC)c(=O)c2cc3ccccc3n12` gave Imprint erasure -10%[10.9 µM], p53ts 39C tox -15% and p53ts 32C tox 0%.
For COc1ccccc1OCC(=O)Nc1ccccn1 the results were Imprint erasure -92%, Luciferase inh 10µM*, p53ts 39C tox 7.9µM*, p53ts 32C tox 10µM* and Tau filament bind 4%.
For Cn1c(/C=N/c2nc3ccccc3[nH]2)nc2ccccc21 the results were Imprint erasure -21%, Luciferase inh -5%, p53ts 39C tox inconclusive, p53ts 32C tox 2% and Tau filament bind inconclusive.
Cc1cccc(-c2nc(SCC(=O)Nc3ccc4c(c3)OCO4)c(-c3ccccc3)[nH]2)c1 was read as Imprint erasure -5%[10.9 µM], p53ts 39C tox -22% and p53ts 32C tox -20%.
C=CCNc1nc(-c2cc3ccccc3o2)cs1 was read as p53ts 39C tox inconclusive and p53ts 32C tox 14µM*.
Cc1cccc(CS(=O)(=O)c2ncc(Cl)c(C(=O)Nc3nnc(C(C)C)s3)n2)c1 was read as Imprint erasure -23%[10.9 µM], p53ts 39C tox 5µM* and p53ts 32C tox 16µM*.
For COc1ccc(NC(=O)c2cc(-c3ccccc3OC)on2)cc1 the results were Imprint erasure -33%, Luciferase inh inconclusive, p53ts 39C tox -18% and p53ts 32C tox 9%.
Screening OC[C@@H]1O[C@H](O)[C@@H](Cl)[C@H](O)[C@@H]1O returned Luciferase inh -1%, p53ts 39C tox 6%, p53ts 32C tox -8% and Tau filament bind 0%.
CCOc1ccc(C(=O)NCc2cccs2)cc1 was read as Imprint erasure -28%, Luciferase inh -11%, p53ts 39C tox -6%, p53ts 32C tox -20% and Tau filament bind -6%.
For Cc1ccc(-c2ccc(OCC(=O)N3CCOCC3)cc2)cc1 the results were Imprint erasure -14%, Luciferase inh 13µM*, p53ts 39C tox -21%, p53ts 32C tox -30% and Tau filament bind 11%.
For CCc1ccc(NC(=O)NCCN2CCc3ccccc3C2)cc1 the results were Imprint erasure -10%, Luciferase inh 0%, p53ts 39C tox -18%, p53ts 32C tox 0% and Tau filament bind 13µM*.
For COc1ccc(-n2cc(-c3ccc4c(c3)OCO4)n(CC(=O)Nc3cccc(C)c3C)c2=O)c(OC)c1 the results were Imprint erasure 2%[10.9 µM], p53ts 39C tox -28% and p53ts 32C tox -20%.
Cc1cccc(-c2nnn3c2nc(NCc2ccc4c(c2)OCO4)c2ccccc23)c1 was read as Imprint erasure -9%[10.9 µM], p53ts 39C tox 6.3µM* and p53ts 32C tox -5%.
COc1ccc(F)cc1S(=O)(=O)Nc1ccccc1C(=O)O was read as p53ts 39C tox 1% and p53ts 32C tox 1%.
Cc1cccc(NC(=O)c2cc3c(=O)n(Cc4ccco4)ccc3nc2C)c1 was read as Imprint erasure -3%[10.9 µM], p53ts 39C tox -4% and p53ts 32C tox 5%.
For CC(=O)c1ccc(NC(=O)c2nc(-c3ccccc3)n(-c3ccc(C)cc3)n2)cc1 the results were Imprint erasure 2%[10.9 µM], p53ts 39C tox -11% and p53ts 32C tox -9%.
